About 79,000 compounds went through this panel and 15% of them were active in at least one assay; those are over-represented in the sample as a whole. The source made the active and inactive calls. No stated cut-off is given here; in the data, active means growth inhibition above about 70%; inactive means the rest.

This note sets out measurements from PubChem BioAssay (NCI).

The first test in a line: NCI Yeast Anticancer Drug Screen. Data for the rad50 strain (AID 155).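 Further: 0% = growth of vehicle-only cultures of the same strain.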 The settings on record: S. cerevisiae rad50 strain growth inhibition; at 50.0 µM; active compounds read high. In outline:
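Vehicle-treated cultures provide the reference for the growth inhibition reported for compound-exposed, repair-deficient yeast.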
As for `C=CC[N+](C)(C)C`, the growth inhibition was 6.75% (inactive).

With `C/C(=N\NC(=O)c1ccccc1N)c1ccccc1O`, the growth inhibition is 6.15% (inactive).

`O=C(NCCNC(=O)c1ccc(Cl)cc1Cl)c1ccc(Cl)cc1Cl`: the growth inhibition was -9.25% (inactive).

For the molecule `CCOC(=O)CCCC(=O)OCC`, the growth inhibition is 20.8% (inactive).

Take `Cc1ccccc1C1N=C2Oc3ccccc3C=C2C(=O)N1` (stereo unspecified): the growth inhibition was 10.7% (inactive).

`O=C(O)C(O)c1ccccc1` (stereo unspecified): the growth inhibition was 20.2% (inactive).

In the case of `CN(C)/N=C/c1ccccc1O`, the growth inhibition is 1% (inactive).

For `O=c1cc2oc3cc(O)c(O)cc3c(-c3ccccc3O)c-2cc1O`, the growth inhibition is 26.1% (inactive).

As to `Oc1ccccc1O`, the growth inhibition is 11.7% (inactive).

As for `Cc1ccc(C(O)C2CC2)cc1` (stereo unspecified), the growth inhibition was -24.2% (inactive).

As for `CSC[C@H](NC(=O)COc1cccc2cnccc12)C(=O)NC(Cc1ccccc1)C(O)C(=O)N1CSC[C@H]1C(=O)NC(C)(C)C` (stereo partly specified), the growth inhibition is -34.3% (inactive).

For `Cc1ccc(C)n1-c1ccsc1C(=O)NNC(=O)C(Cl)Cl`, the growth inhibition is 5.9% (inactive).

As for `O=S(=O)(O)c1ccc(O)c2ccccc12`, the growth inhibition was -12.6% (inactive).

Consider `Cc1cc(C)c(CC(=O)O)c(C)c1`, for which the growth inhibition was 30.5% (inactive).

As to `CC1Cc2ccccc2O1` (stereo unspecified), the growth inhibition is 2.7% (inactive).

As for `O=[N+]([O-])c1ccccc1N=Nc1ccc(O)cc1O`, the growth inhibition was 35.4% (inactive).

As to `CC(=O)c1ccc(C)c(N)c1`, the growth inhibition was -4.15% (inactive).

On to `CCCCNC(=O)C(=O)NCCCC`, for which the growth inhibition is 10.8% (inactive).

Turning to `CCOC(=O)c1[nH]c(C)c(C(=O)O)c1C`, the growth inhibition is -4.45% (inactive).

In the case of `Cn1cnc2nc(Cl)nc(Cl)c21`, the growth inhibition is 13.1% (inactive).

With `CC(=O)c1ccc2c(ccc3ccccc32)c1`, the growth inhibition was -13.1% (inactive).

As to `O=c1[nH][nH]c(=O)c2cc([N+](=O)[O-])ccc12`, the growth inhibition was 32.9% (inactive).

As to `C=C1CC/C=C(\C)C(=O)C[C@@H]2[C@@H]1CC2(C)C`, the growth inhibition is 5.85% (inactive).

`COS(=O)(=O)c1ccc(Br)cc1`: the growth inhibition is -6% (inactive).

As for `S=c1sc2ccccc2n1CN1CCCCC1`, the growth inhibition was 7.7% (inactive).

In the case of `O=c1[nH]nc(SC2CCCCC2)c(=O)[nH]1`, the growth inhibition is -12.1% (inactive).

Consider `O=c1cc(-c2ccccc2)oc2c1ccc1ccccc12`, for which the growth inhibition is 11% (inactive).

Regarding `COc1cc(C2NC(=O)C(C#N)=C(Nc3cccc(C)c3)S2)ccc1O` (stereo unspecified), the growth inhibition is -2.7% (inactive).

In the case of `CCCCNC1(C#N)CCN(Cc2ccccc2)CC1`, the growth inhibition is -2.25% (inactive).

For the molecule `O=C(Cc1nc2ccc([N+](=O)[O-])cc2nc1CC(=O)c1cccnc1)c1cccnc1`, the growth inhibition is 14.3% (inactive).

For the molecule `O=C1C=C(O)C(=O)C=C1O`, the growth inhibition is 4.45% (inactive).

`O=C(CS)Nc1ccc2ccccc2c1`: the growth inhibition is 3.5% (inactive).

For the molecule `COC(=O)c1[nH]c(=O)c(C#N)c(C(=O)OC)c1C(=O)c1ccccc1`, the growth inhibition was 5% (inactive).

As for `CCCC(C)OCC(=O)O` (stereo unspecified), the growth inhibition was 31.6% (inactive).

For `CN(C)c1ccc2nc3ccc(=N)cc-3sc2c1`, the growth inhibition is 4.55% (inactive).

Consider `CCOC(=O)C(CCC(C)C)C(=O)OCC`, for which the growth inhibition is -7.55% (inactive).

For the molecule `COC(=O)/C=C1\Sc2cc(F)ccc2NC1=O`, the growth inhibition was -12.9% (inactive).

For `Cc1cccc(C(=O)N(C(C)C)C(C)C)c1`, the growth inhibition was -0.9% (inactive).

A further test is described as follows: NCI Yeast Anticancer Drug Screen. Data for the mec2-1 strain (AID 157). To be noted: S. cerevisiae mec2-1 strain, at 50.0 µM, active compounds read high. In outline:
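Test agents were screened against the mec2-1 yeast strain, with defined DNA repair or cell cycle alteration. Growth was scored as inhibition against vehicle-only controls.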
In the case of `C=CC[N+](C)(C)C`, the growth inhibition was -27.9% (inactive).

In the case of `C/C(=N\NC(=O)c1ccccc1N)c1ccccc1O`, the growth inhibition is -7.75% (inactive).

As to `O=C(NCCNC(=O)c1ccc(Cl)cc1Cl)c1ccc(Cl)cc1Cl`, the growth inhibition is -10.8% (inactive).

For the molecule `CCOC(=O)CCCC(=O)OCC`, the growth inhibition is -8.1% (inactive).

On to `Cc1ccccc1C1N=C2Oc3ccccc3C=C2C(=O)N1` (stereo unspecified), for which the growth inhibition was -11.8% (inactive).

Regarding `O=C(O)C(O)c1ccccc1` (stereo unspecified), the growth inhibition is -7.65% (inactive).

Turning to `CN(C)/N=C/c1ccccc1O`, the growth inhibition was 4% (inactive).

`O=c1cc2oc3cc(O)c(O)cc3c(-c3ccccc3O)c-2cc1O`: the growth inhibition is 2.25% (inactive).

Take `Oc1ccccc1O`: the growth inhibition is 6.7% (inactive).

For the molecule `Cc1ccc(C(O)C2CC2)cc1` (stereo unspecified), the growth inhibition was -38.6% (inactive).

As for `CSC[C@H](NC(=O)COc1cccc2cnccc12)C(=O)NC(Cc1ccccc1)C(O)C(=O)N1CSC[C@H]1C(=O)NC(C)(C)C` (stereo partly specified), the growth inhibition was -17.2% (inactive).

Consider `Cc1ccc(C)n1-c1ccsc1C(=O)NNC(=O)C(Cl)Cl`, for which the growth inhibition was 13.9% (inactive).

Consider `O=S(=O)(O)c1ccc(O)c2ccccc12`, for which the growth inhibition is 19.4% (inactive).

`Cc1cc(C)c(CC(=O)O)c(C)c1`: the growth inhibition was 6.3% (inactive).

Regarding `CC1Cc2ccccc2O1` (stereo unspecified), the growth inhibition is 0.35% (inactive).

In the case of `O=[N+]([O-])c1ccccc1N=Nc1ccc(O)cc1O`, the growth inhibition was 21.1% (inactive).

With `CC(=O)c1ccc(C)c(N)c1`, the growth inhibition was 0.15% (inactive).

For the molecule `CCCCNC(=O)C(=O)NCCCC`, the growth inhibition was 7.2% (inactive).

In the case of `CCOC(=O)c1[nH]c(C)c(C(=O)O)c1C`, the growth inhibition is -26.3% (inactive).

For `Cn1cnc2nc(Cl)nc(Cl)c21`, the growth inhibition was 23% (inactive).

In the case of `CC(=O)c1ccc2c(ccc3ccccc32)c1`, the growth inhibition was -16.3% (inactive).

On to `O=c1[nH][nH]c(=O)c2cc([N+](=O)[O-])ccc12`, for which the growth inhibition was 11.6% (inactive).

For the molecule `C=C1CC/C=C(\C)C(=O)C[C@@H]2[C@@H]1CC2(C)C`, the growth inhibition was 11.8% (inactive).

On to `COS(=O)(=O)c1ccc(Br)cc1`, for which the growth inhibition is -23.4% (inactive).

Turning to `S=c1sc2ccccc2n1CN1CCCCC1`, the growth inhibition was 14.8% (inactive).

With `O=c1[nH]nc(SC2CCCCC2)c(=O)[nH]1`, the growth inhibition is -3.1% (inactive).

Take `O=c1cc(-c2ccccc2)oc2c1ccc1ccccc12`: the growth inhibition is 34.1% (inactive).

With `COc1cc(C2NC(=O)C(C#N)=C(Nc3cccc(C)c3)S2)ccc1O` (stereo unspecified), the growth inhibition was -18.8% (inactive).

In the case of `CCCCNC1(C#N)CCN(Cc2ccccc2)CC1`, the growth inhibition was -7.95% (inactive).

For the molecule `O=C(Cc1nc2ccc([N+](=O)[O-])cc2nc1CC(=O)c1cccnc1)c1cccnc1`, the growth inhibition was 10.5% (inactive).

On to `O=C1C=C(O)C(=O)C=C1O`, for which the growth inhibition is -10.2% (inactive).

For the molecule `O=C(CS)Nc1ccc2ccccc2c1`, the growth inhibition is -0.85% (inactive).

On to `COC(=O)c1[nH]c(=O)c(C#N)c(C(=O)OC)c1C(=O)c1ccccc1`, for which the growth inhibition was -6.4% (inactive).

Regarding `CCCC(C)OCC(=O)O` (stereo unspecified), the growth inhibition was -3.4% (inactive).

Regarding `CN(C)c1ccc2nc3ccc(=N)cc-3sc2c1`, the growth inhibition was -19.1% (inactive).

Regarding `CCOC(=O)C(CCC(C)C)C(=O)OCC`, the growth inhibition was 7.85% (inactive).

With `COC(=O)/C=C1\Sc2cc(F)ccc2NC1=O`, the growth inhibition was 2.45% (inactive).

With `Cc1cccc(C(=O)N(C(C)C)C(C)C)c1`, the growth inhibition was -4.95% (inactive).
